Here are results for twelve compounds from article PMC5540273 (PLoS ONE, 2017).

The structures appear in SMILES notation.
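Note: KINOMEscan kinase panel screen.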

The test system of this experiment is EPHA1. As to conditions: concentration: 1 μM, replicates: in singlicate; n = 1.
On to `O=C(Nc1cccc(-c2nn3ccccc3c2-c2ccnc(Nc3cccc(C(F)(F)F)c3)n2)c1)c1c(F)cccc1F` [GSK292658], for which the “%Inh” value is on record as 5%. In the case of `CNC(=O)c1ccccc1Nc1nc(Nc2ccc(N3CCOCC3)cc2)ncc1Cl.Cl` [GSK1576028] it was 90.8%. In the case of `Cl.c1ccc(-c2ccc3c(Nc4ccc5[nH]ncc5c4)ccnc3c2)nc1` [GW440137] it was 32%. In the case of `Cl.Cl.NCC(NC(=O)c1cc(-c2ccccc2)c(-c2ccnc3[nH]ccc23)s1)c1ccccc1` (stereo not drawn) [GSK1321561] it was 26%; in that of `COc1cc2c(cc1OCCN1CCNCC1)ncc1c3ccc(C#N)cc3[nH]c21`, 3%; in that of `CCn1c(-c2nonc2N)nc2c(C#CC(C)(C)O)ncc(OCCCCN)c21.O=C(O)C(F)(F)F.O=C(O)C(F)(F)F` [GSK507274], 20%. For the compound `COc1cc(Nc2nccc(-c3c(-c4cccc(NC(=O)c5c(F)cccc5F)c4)nn4ncccc34)n2)cc(OC)c1OC` [GSK327238], the “%Inh” value is listed as 86%. As for `COc1cc(Nc2nccc(N3CCC(NC(=O)Nc4cccc(C(C)=O)c4)C3)n2)cc(OC)c1OC` (stereo not drawn) [GSK1379753], the figure is 5%. As for `CN(C)S(=O)(=O)c1cc(-c2ccc3nccc(-c4cccc(S(N)(=O)=O)c4)c3c2)cnc1N` [GSK1669921], the figure is 10%. Turning to `COCCOCCOc1cc2ncc3c4ccc(C#N)cc4[nH]c3c2cc1OC`, the “%Inh” value is reported as 15%.

For `Nc1n[nH]c2cnc(-c3ccccc3)cc12` [SB-642124], the “%Inh” value worked out at 26%. As for `CN1CCN(CCCNc2nccc(-c3c(-c4ccc(F)cc4)nn4cc(C(F)(F)F)ccc34)n2)CC1` [GW621581], the figure is 42%.
